Source: PubChem BioAssay
Results filed as inconclusive are left out. Activity calls are given as the source filed them. Unless noted, no rule for the calls is given here.

Legend:
[1] = selective SMN2 exon splicing luciferase activators – cell-based, SMN2/SMN1 luciferase reporters (AID 1598); settings: SMN2 vs SMN1 luciferase splicing reporter cells, at 10 µM; SMN1 luciferase ratio: measured here: SMN1 luciferase reporter average; SMN2 luciferase ratio: measured here: SMN2 luciferase reporter average, stronger effect = higher value; SMN2/SMN1 luciferase ratio: stronger effect = higher value
[2] = human hepatoma cell viability loss – ATP luminescence, cytotoxicity control for P. falciparum antimalarial project, primary screen (AID 2303;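 active = inhibition above 50%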;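 also: 0% = DMSO wells and 100% = digitonin-killed cells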); settings: HepG2 viability, 24-48 h, at 10 µM, stronger effect = higher value
[3] = inhibition of 3D7 malaria parasite growth – strain 3D7 (AID 2306);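 also: 0% = DMSO wells and 100% = chloroquine plus artemisinin control wells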; settings: P. falciparum 3D7 erythrocytic growth, LDH absorbance, 72 h; at 2 µM; stronger effect = higher value
[4] = rescue of PC12 cells from polyQ htt toxicity – LDH release (AID 1610); settings: PC12 mutant huntingtin toxicity, final LDH at 4 uM, stronger effect = lower value

NC12CC3CC(CC(C3)C1)C2
SMN1 luciferase ratio [1]: 0.84
SMN2/SMN1 luciferase ratio [1]: 1.22 (active)
SMN2 luciferase ratio [1]: 1.01
inhibition [2]: 31% (inactive)
growth inhibition [3]: 98% (active)

N=C(N)c1ccc(OCCCCCOc2ccc(C(=N)N)cc2)cc1
growth inhibition [3]: 99% (active)

CC[C@H]1CN2CCc3cc(OC)c(OC)cc3[C@@H]2C[C@@H]1C[C@H]1NCCc2cc(OC)c(OC)cc21
inhibition [2]: 43% (inactive)
growth inhibition [3]: 101% (active)

CCN(CC)CCCC(C)Nc1ccnc2cc(Cl)ccc12 (stereo not given)
inhibition [2]: 12% (inactive)
growth inhibition [3]: 100% (active)

CCCCCN=C(N)N/N=C/c1c[nH]c2ccc(OC)cc12
inhibition [2]: 16% (inactive)
growth inhibition [3]: 86% (active)

c1ccc([C@H]2CN3CCSC3=N2)cc1
inhibition [2]: 11% (inactive)
growth inhibition [3]: 93% (active)

CCN(CC)CCCC(C)Nc1c2ccc(Cl)cc2nc2ccc(OC)cc12 (stereo not given)
growth inhibition [3]: 101% (active)

c1ccc(CC2=NCCN2)cc1
inhibition [2]: 3% (inactive)
growth inhibition [3]: 94% (active)

CCN(CCO)CCCC(C)Nc1ccnc2cc(Cl)ccc12 (stereo not given)
inhibition [2]: 3% (inactive)
growth inhibition [3]: 99% (active)

CC(C)C(=O)Nc1ccc([N+](=O)[O-])c(C(F)(F)F)c1
normalised LDH release [4]: 0.739
